From the supplement of paper PMC4466140

How the values were obtained:
Experiment in all cases: SPOT peptide array binding signal intensity (averaged, normalized) (arbitrary units (background-subtracted, floor 0; scale differs between SH3 domains)); higher = stronger binding of the SH3 domain to the peptide
[1] = biological target: AgAbp1
How it was run: (§1)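 SH3 domains from four yeast species were expressed as GST fusions in E. coli BL21(DE3) and purified on glutathione Sepharose. Each was incubated at 10 μg/ml overnight at 4°C in TBS-based blocking buffer on cellulose membranes bearing synthetic 15-mer peptides, in which serines replaced cysteines. Bound protein was detected with anti-GST antibody, an HRP anti-mouse secondary and luminol, then imaged and quantified with Genespotter. The binding signal is the normalized, background-subtracted spot intensity averaged over replicates, in arbitrary units that are not the same from one domain to another.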

[2] = biological target: AgBbc1
How it was run: as §1

[3] = biological target: AgBem1-D1
How it was run: as §1

[4] = biological target: AgBzz1-D1
How it was run: as §1

[5] = biological target: AgBzz1-D2
How it was run: as §1

[6] = biological target: AgCyk3
How it was run: as §1

[7] = biological target: AgFus1
How it was run: as §1

[8] = biological target: AgHof1
How it was run: as §1

[9] = biological target: AgHse1
How it was run: as §1

[10] = biological target: AgLsb1
How it was run: as §1

[11] = biological target: AgLsb4
How it was run: as §1

[12] = biological target: AgMyo5
How it was run: as §1

[13] = biological target: AgNbp2
How it was run: as §1

[14] = biological target: AgRvs167
How it was run: as §1

[15] = biological target: AgSho1
How it was run: as §1

[16] = biological target: AgSla1-D1-D2
How it was run: as §1

[17] = biological target: AgSla1-D3
How it was run: as §1

[18] = biological target: CaAbp1-D1
How it was run: as §1

[19] = biological target: CaAbp1-D2
How it was run: as §1

[20] = biological target: CaBbc1
How it was run: as §1

[21] = biological target: CaBem1-D1
How it was run: as §1

[22] = biological target: CaBzz1-D1
How it was run: as §1

[23] = biological target: CaBzz1-D2
How it was run: as §1

[24] = biological target: CaCyk3
How it was run: as §1

[25] = biological target: CaFus1
How it was run: as §1

[26] = biological target: CaHof1
How it was run: as §1

[27] = biological target: CaHse1
How it was run: as §1

[28] = biological target: CaLsb1
How it was run: as §1

[29] = biological target: CaLsb4
How it was run: as §1

[30] = biological target: CaMyo5
How it was run: as §1

[31] = biological target: CaNbp2
How it was run: as §1

[32] = biological target: CaRvs167
How it was run: as §1

[33] = biological target: CaRvs167-3
How it was run: as §1

[34] = biological target: CaSho1
How it was run: as §1

[35] = biological target: CaSla1-D1-D2
How it was run: as §1

[36] = biological target: CaSla1-D3
How it was run: as §1

[37] = biological target: ScAbp1
How it was run: as §1

[38] = biological target: ScBbc1
How it was run: as §1

[39] = biological target: ScBem1-D1
How it was run: as §1

[40] = biological target: ScBzz1-D1
How it was run: as §1

[41] = biological target: ScBzz1-D2
How it was run: as §1

[42] = biological target: ScCyk3
How it was run: as §1

[43] = biological target: ScFus1
How it was run: as §1

[44] = biological target: ScHof1
How it was run: as §1

[45] = biological target: ScHse1
How it was run: as §1

[46] = biological target: ScLsb1
How it was run: as §1

[47] = biological target: ScLsb2
How it was run: as §1

[48] = biological target: ScLsb3
How it was run: as §1

[49] = biological target: ScLsb4
How it was run: as §1

[50] = biological target: ScMyo3
How it was run: as §1

[51] = biological target: ScMyo5
How it was run: as §1

[52] = biological target: ScNbp2
How it was run: as §1

[53] = biological target: ScPex13
How it was run: as §1

[54] = biological target: ScRvs167
How it was run: as §1

[55] = biological target: ScSho1
How it was run: as §1

[56] = biological target: ScSla1-D1-D2
How it was run: as §1

[57] = biological target: ScSla1-D3
How it was run: as §1

[58] = biological target: SpAbp1-D1
How it was run: as §1

[59] = biological target: SpBbc1
How it was run: as §1

[60] = biological target: SpBzz1-D1
How it was run: as §1

[61] = biological target: SpBzz1-D2
How it was run: as §1

[62] = biological target: SpCyk3
How it was run: as §1

[63] = biological target: SpHof1
How it was run: as §1

[64] = biological target: SpHof1-2
How it was run: as §1

[65] = biological target: SpHof1-3
How it was run: as §1

[66] = biological target: SpHse1
How it was run: as §1

[67] = biological target: SpLsb1
How it was run: as §1

[68] = biological target: SpLsb4
How it was run: as §1

[69] = biological target: SpMyo1
How it was run: as §1

[70] = biological target: SpNbp2
How it was run: as §1

[71] = biological target: SpPex13
How it was run: as §1

[72] = biological target: SpRvs167
How it was run: as §1

[73] = biological target: SpSla1-D1-D2
How it was run: as §1

[74] = biological target: SpSla1-D3
How it was run: as §1

Binder: PIVPSSPAPPLPLSG
- SPOT peptide array binding signal intensity [1]: ≤ 0
- SPOT peptide array binding signal intensity [2]: ≤ 0
- SPOT peptide array binding signal intensity [3]: ≤ 0
- SPOT peptide array binding signal intensity [4]: ≤ 0
- SPOT peptide array binding signal intensity [5]: ≤ 0
- SPOT peptide array binding signal intensity [6]: ≤ 0
- SPOT peptide array binding signal intensity [7]: ≤ 0
- SPOT peptide array binding signal intensity [8]: ≤ 0
- SPOT peptide array binding signal intensity [9]: 13.5
- SPOT peptide array binding signal intensity [10]: ≤ 0
- SPOT peptide array binding signal intensity [11]: ≤ 0
- SPOT peptide array binding signal intensity [12]: 3230
- SPOT peptide array binding signal intensity [13]: ≤ 0
- SPOT peptide array binding signal intensity [14]: ≤ 0
- SPOT peptide array binding signal intensity [15]: ≤ 0
- SPOT peptide array binding signal intensity [16]: 7
- SPOT peptide array binding signal intensity [17]: ≤ 0
- SPOT peptide array binding signal intensity [18]: ≤ 0
- SPOT peptide array binding signal intensity [19]: ≤ 0
- SPOT peptide array binding signal intensity [20]: ≤ 0
- SPOT peptide array binding signal intensity [21]: ≤ 0
- SPOT peptide array binding signal intensity [22]: 19
- SPOT peptide array binding signal intensity [23]: 11.2
- SPOT peptide array binding signal intensity [24]: ≤ 0
- SPOT peptide array binding signal intensity [25]: 14.5
- SPOT peptide array binding signal intensity [26]: ≤ 0
- SPOT peptide array binding signal intensity [27]: ≤ 0
- SPOT peptide array binding signal intensity [28]: ≤ 0
- SPOT peptide array binding signal intensity [29]: ≤ 0
- SPOT peptide array binding signal intensity [30]: 611
- SPOT peptide array binding signal intensity [31]: 4.5
- SPOT peptide array binding signal intensity [32]: ≤ 0
- SPOT peptide array binding signal intensity [33]: 1
- SPOT peptide array binding signal intensity [34]: ≤ 0
- SPOT peptide array binding signal intensity [35]: 0.5
- SPOT peptide array binding signal intensity [36]: ≤ 0
- SPOT peptide array binding signal intensity [37]: ≤ 0
- SPOT peptide array binding signal intensity [38]: ≤ 0
- SPOT peptide array binding signal intensity [39]: ≤ 0
- SPOT peptide array binding signal intensity [40]: 7.5
- SPOT peptide array binding signal intensity [41]: 1.5
- SPOT peptide array binding signal intensity [42]: ≤ 0
- SPOT peptide array binding signal intensity [43]: ≤ 0
- SPOT peptide array binding signal intensity [44]: ≤ 0
- SPOT peptide array binding signal intensity [45]: ≤ 0
- SPOT peptide array binding signal intensity [46]: ≤ 0
- SPOT peptide array binding signal intensity [47]: ≤ 0
- SPOT peptide array binding signal intensity [48]: ≤ 0
- SPOT peptide array binding signal intensity [49]: ≤ 0
- SPOT peptide array binding signal intensity [50]: 2720
- SPOT peptide array binding signal intensity [51]: 3220
- SPOT peptide array binding signal intensity [52]: ≤ 0
- SPOT peptide array binding signal intensity [53]: ≤ 0
- SPOT peptide array binding signal intensity [54]: ≤ 0
- SPOT peptide array binding signal intensity [55]: ≤ 0
- SPOT peptide array binding signal intensity [56]: 1
- SPOT peptide array binding signal intensity [57]: 7.5
- SPOT peptide array binding signal intensity [58]: ≤ 0
- SPOT peptide array binding signal intensity [59]: 6
- SPOT peptide array binding signal intensity [60]: 52.5
- SPOT peptide array binding signal intensity [61]: 1.5
- SPOT peptide array binding signal intensity [62]: ≤ 0
- SPOT peptide array binding signal intensity [63]: ≤ 0
- SPOT peptide array binding signal intensity [64]: ≤ 0
- SPOT peptide array binding signal intensity [65]: ≤ 0
- SPOT peptide array binding signal intensity [66]: 7
- SPOT peptide array binding signal intensity [67]: ≤ 0
- SPOT peptide array binding signal intensity [68]: ≤ 0
- SPOT peptide array binding signal intensity [69]: 1220
- SPOT peptide array binding signal intensity [70]: ≤ 0
- SPOT peptide array binding signal intensity [71]: 1
- SPOT peptide array binding signal intensity [72]: 3.5
- SPOT peptide array binding signal intensity [73]: ≤ 0
- SPOT peptide array binding signal intensity [74]: ≤ 0

Binder: TEVPIPRRPPPPQAA
- SPOT peptide array binding signal intensity [61]: 0.25
- SPOT peptide array binding signal intensity [62]: ≤ 0
- SPOT peptide array binding signal intensity [63]: ≤ 0
- SPOT peptide array binding signal intensity [64]: ≤ 0
- SPOT peptide array binding signal intensity [65]: ≤ 0
- SPOT peptide array binding signal intensity [66]: 8
- SPOT peptide array binding signal intensity [67]: 1
- SPOT peptide array binding signal intensity [68]: 90.5
- SPOT peptide array binding signal intensity [69]: 1920
- SPOT peptide array binding signal intensity [70]: 1
- SPOT peptide array binding signal intensity [71]: ≤ 0
- SPOT peptide array binding signal intensity [72]: ≤ 0
- SPOT peptide array binding signal intensity [73]: ≤ 0
- SPOT peptide array binding signal intensity [74]: 1
